According to PubChem BioAssay (NCATS):
Active and inactive are the calls of the source. The call rests on the fitted dose curve; in most records, active means well fitted curve in the direction sought with a large enough effect; inconclusive means small, poorly fitted or top-dose-only effect, or another doubt; inactive means no such curve, though single readings can be large or run the other way.

The compounds below were run against Galactokinase (Homo sapiens) (UniProt P51570) (assay: qHTS Validation Assay for Inhibitors of Human Galactokinase (GALK) (AID 493189; further: 0% is about no effect)). Settings: purified human GALK enzyme activity, qHTS 7-point titration; series mostly up to 57.5 µM; activity change, negative = inhibition: at the top concentration.
Chain of Galactokinase (Homo sapiens) (P51570 whole entry, looked up): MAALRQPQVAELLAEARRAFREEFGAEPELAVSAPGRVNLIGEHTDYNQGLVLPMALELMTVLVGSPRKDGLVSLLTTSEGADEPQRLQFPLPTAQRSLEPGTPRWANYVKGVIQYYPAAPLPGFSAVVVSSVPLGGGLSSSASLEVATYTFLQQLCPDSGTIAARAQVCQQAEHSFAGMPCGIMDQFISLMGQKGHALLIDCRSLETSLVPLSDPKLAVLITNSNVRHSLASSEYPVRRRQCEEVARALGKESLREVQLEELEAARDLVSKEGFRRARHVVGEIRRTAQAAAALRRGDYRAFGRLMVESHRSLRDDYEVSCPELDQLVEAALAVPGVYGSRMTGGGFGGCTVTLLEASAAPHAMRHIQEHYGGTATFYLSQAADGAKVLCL
Description: NIH Molecular Libraries Probe Production Centers Network [MLPCN]
NIH Chemical Genomics Center [NCGC]
Assay Submitter (PI): Kent Lai (University of Utah School of Medicine, 50 N Mario Capecchi Drive, Salt Lake City, UT 84132)
Inherited deficiency of galactose-1-phosphate uridyltransferase (GALT) can result in a potentially lethal disorder called Classic Galactosemia (OMIM 230400). Several lines of evidence indicate that an elevated level of galactose-1-phosphate (gal-1-p), the product of galactokinase (GALK), is a major, if not sole, pathogenic mechanism in patients with classic galactosemia. Therefore, finding inhibitors of GALK is a potential novel therapy for this inherent metabolic disease and is the long term goal of this project.
GALK (provided by the assay submitter) was assayed using ATP and D-(+)-Galactose (Sigma-Aldrich cat# G0750) as substrates. Promega Kinase-Glo Plus (cat# V3774) technology was used to detect the residual ATP following kinetic reaction. Briefly, the Kinase-Glo Plus contains Ultra-Glo [2] luciferase and D-luciferin which generates a bioluminescence signal from the remaining ATP.
NCGC Assay Protocol Summary:
Three uL/well of ATP-buffer solution (35 uM ATP, 20mM HEPES pH8.0, 5 mM MgCl2, 60 mM NaCl, 1 mM DTT, 0.01% BSA final concentration) was dispensed into 1536-well, assay plates (Greiner, solid white medium-binding plates) with Aurora Discovery BioRAPTR Flying Reagent Dispenser (FRD; Beckton-Dickenson). Compound solution (23 nL) was transferred to the assay plate using the Kalypsys 1536-pin tool. One uL/well GALK-galactose solution (5 nM GALK, 100 uM galactose, 20 mM HEPES pH8.0, 5 mM MgCl2, 60 mM NaCl, 1 mM DTT, 0.01% BSA final concentration) was then added using the FRD yielding a total kinase reaction volume of 4 uL/ well. After 1 hour of room temperature incubation, 4 uL Kinase-Glo Plus reagent was added for a final assay volume of 8 uL/ well. Luminescence was detected with the ViewLux plate reader (Perkin Elmer, Waltham, MA) after 10 min incubation using a 1 sec exposure time and 2x binning.
For `CCC1(c2ccc(N)cc2)CCC(=O)NC1=O` (stereo not drawn), the “activity change, negative = inhibition” value was 3.52% (inactive).
With `O=P1(N(CCCl)CCCl)NCCCO1` (stereo not drawn) the “activity change, negative = inhibition” value was 3.19% (inactive).
For `C=C(C)[C@H]1CN[C@H](C(=O)O)[C@H]1CC(=O)O`, the “activity change, negative = inhibition” value was -2.35% (inactive).
For `O=C(O)CCCc1ccc(N(CCCl)CCCl)cc1`, the “activity change, negative = inhibition” value was 3.66% (inactive).
In the case of `O=C(CCCN1CCC2(CC1)C(=O)NCN2c1ccccc1)c1ccc(F)cc1`, the “activity change, negative = inhibition” value is reported as 2.47% (inactive).
In the case of `CN1C(=O)CCS(=O)(=O)C1c1ccc(Cl)cc1` (stereo not drawn), the “activity change, negative = inhibition” value is reported as 4.17% (inactive).
With `C[C@]12CCC(=O)C=C1CC[C@@H]1[C@@H]2CC[C@]2(C)C(=O)CC[C@@H]12` the “activity change, negative = inhibition” value was 5.03% (inactive).
`CCCCC/C=C\C/C=C\C/C=C\C/C=C\CCCC(=O)NCC(=O)O` was tested, and the “activity change, negative = inhibition” value was 1.6% (inactive).
For `CC(C)c1cccc(C(C)C)c1O`, the “activity change, negative = inhibition” value was -2.41% (inactive).
`CC(C)(C)NCC(O)c1ccccc1Cl` (stereo not drawn) was tested, and the “activity change, negative = inhibition” value was -1.01% (inactive).
For `NCCc1ccc(O)cc1`, the “activity change, negative = inhibition” value was 2.01% (inactive).
For `CC(NC(C)(C)C)C(=O)c1cccc(Cl)c1` (stereo not drawn), the “activity change, negative = inhibition” value was 3.39% (inactive).
For `CC(C)N(CCC(C(N)=O)(c1ccccc1)c1ccccn1)C(C)C` (stereo not drawn), the outcome was “inactive”.
